PubChem BioAssay AID485272 (The Scripps Research Institute Molecular Screening Center, 2010)
The whole screen tested about 330,000 compounds, of which about 1,300 (0.39%) were called active. The sample holds actives, similar compounds and a random draw of the others, so the mix is not that of the screen.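 The calls were made as follows: active = percent inhibition above a cutoff equal to the mean of all tested compounds plus 3 SD (cut at about 15% in these data); inactive = the rest.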

Target: Protein-arginine deiminase type-4 (Homo sapiens) (UniProt Q9UM07)
Experiment: human PAD4 inhibitors, primary screen, biochemical, fluorescence polarization, 1536-well format (AID 485272);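 also: 0% = PAD4 with RCA probe and DMSO and 100% = probe without PAD4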
Details: recombinant PAD4, RCA probe fluorescence polarization; at 6.36 µM; hits give high values

Sequence of Protein-arginine deiminase type-4 (Homo sapiens) (Q9UM07 whole entry, looked up): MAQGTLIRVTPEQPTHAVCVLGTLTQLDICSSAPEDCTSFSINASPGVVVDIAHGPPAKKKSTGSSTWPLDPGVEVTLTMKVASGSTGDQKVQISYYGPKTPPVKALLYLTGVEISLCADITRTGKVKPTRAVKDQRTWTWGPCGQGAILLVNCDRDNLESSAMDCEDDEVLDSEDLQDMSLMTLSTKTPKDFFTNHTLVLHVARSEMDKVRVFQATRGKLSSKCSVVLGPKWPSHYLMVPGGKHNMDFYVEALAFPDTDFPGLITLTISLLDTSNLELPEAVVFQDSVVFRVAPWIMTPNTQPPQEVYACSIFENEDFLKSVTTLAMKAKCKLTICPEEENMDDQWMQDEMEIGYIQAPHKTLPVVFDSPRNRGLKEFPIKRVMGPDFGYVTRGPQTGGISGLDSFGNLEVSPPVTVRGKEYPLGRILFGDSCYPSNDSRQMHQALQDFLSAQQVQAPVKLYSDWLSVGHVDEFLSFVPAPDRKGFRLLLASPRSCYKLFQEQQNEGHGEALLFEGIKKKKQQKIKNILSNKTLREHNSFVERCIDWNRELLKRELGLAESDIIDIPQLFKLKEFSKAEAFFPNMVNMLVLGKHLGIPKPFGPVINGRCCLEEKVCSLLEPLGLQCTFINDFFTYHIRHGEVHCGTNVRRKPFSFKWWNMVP

SMILES	inhibition
CC1CN(c2nc(-c3ccccc3)nnc2-c2ccccc2)CC(C)O1 (configuration not stated)	-2.42% (inactive)
N#CCCN(C(=O)COC(=O)C1CCN(c2ccc(C(F)(F)F)cn2)CC1)c1ccc(F)cc1	-2.71% (inactive)
COc1ccc(CCNS(=O)(=O)c2ccc(Cl)s2)cc1OC	-2.69% (inactive)
CNC(=S)NNC(=O)c1cccn(Cc2ccccc2)c1=O	-2.2% (inactive)
O=C(O)c1ccc(COc2c(F)c(F)cc(F)c2F)o1	-4.92% (inactive)
CCOc1cc2c(cc1OCC)C(C(=O)O)C(c1ccc(OC)c(O)c1)N(C)C2=O (configuration not stated)	-1.73% (inactive)
CCOC(=O)c1ccc(NNC(C)=O)c([N+](=O)[O-])c1	-2.2% (inactive)
C=CCN(C(=O)Nc1ccc2c(c1)nc(C)n2C)c1ccccc1	2.79% (inactive)
Cc1ccc(F)cc1NC(=O)Cc1nn(C)c(=O)c2ccccc12	-6.33% (inactive)
Cc1ccc2[nH]c(C(=O)O)c(NC(=O)c3ccccc3[N+](=O)[O-])c2c1	4.63% (inactive)
COc1ccc(N(CC(=O)NC2CCCCCCC2)S(=O)(=O)c2c(C)nn(C)c2C)cc1	-21.2% (inactive)
O=C(CCn1c(SCC(=O)c2ccccc2)nc2ccccc2c1=O)NCc1ccc(F)cc1	67.8% (active)
Cc1ccc(-c2nn(-c3ccccc3)cc2/C=C/C(=O)Nc2cccc(S(N)(=O)=O)c2)cc1	-9.63% (inactive)
O=S(=O)(Cc1cc(Cl)nc(-c2cccnc2)n1)c1ccccc1	-1.95% (inactive)
Cn1c(NC(=O)c2ccccc2)nc2ccccc21	-1.36% (inactive)
CC(C)C(=O)N1CC(=O)Nc2ccc(F)cc2C1c1ccc(F)cc1 (configuration not stated)	4.93% (inactive)
Cc1nn(Cc2ccccc2)c2c1C(c1ccccc1)C(C#N)=C(N)O2 (configuration not stated)	-0.16% (inactive)
CC(C)CC(=O)N1CCC(O)(CS(=O)(=O)Cc2ccccc2)CC1	-3.05% (inactive)
Cc1ccc(/C=C2\CCn3c2nc2cc(C(=O)O)ccc2c3=O)c(C)c1	-1.1% (inactive)
O=C1CN(C(=O)CN2C(=O)NC3(CCCCC3)C2=O)c2ccccc2N1	1.47% (inactive)
Cc1cc(O)ccc1-c1cnc2ccccc2n1	28.5% (active)
Cc1nnsc1S(=O)(=O)Cc1ccccc1Cl	-3.79% (inactive)
CC(C)C(C)(C#N)NC(=O)CSc1nncn1-c1ccccc1 (configuration not stated)	-0.3% (inactive)

SMILES	inhibition
O=C(CN1CCCCCC1)Nc1ccc(Br)cc1Br	129% (active)
COc1ccc(N2CCN(C3CC(=O)N(c4ccc5c(c4)OCCO5)C3=O)CC2)cc1 (configuration not stated)	-4.31% (inactive)
CN1C(=O)c2cccc3c(N)ccc(c23)C1=O	24% (active)
Cc1c(C2=CCN(S(=O)(=O)c3ccc(Cl)cc3)CC2)c2ccccc2n1C	-48.2% (inactive)
CCOC(=O)N1CCC(NC(=O)COc2cc(=O)n(C)c3ccccc23)CC1	3.7% (inactive)
c1ccc2c(c1)OCCOCCOCCO2	0.83% (inactive)
COC(=O)c1cc2c(N)c(C(=O)c3ccc(Cl)cc3)sc2nc1C(OC)OC	0.06% (inactive)
COc1ccc(CCNS(=O)(=O)c2cc3c(cc2C)NC(=O)CO3)cc1OC	-1.01% (inactive)
O=C(Cc1ccc2c(c1)CCCC2)Nc1ccccc1Cl	1.33% (inactive)
COCCCNC(=S)N1CCCC(c2nc3cc(C)c(C)cc3[nH]2)C1 (configuration not stated)	-0.08% (inactive)
COc1ccc(-c2nc(CS(=O)CC(=O)NCc3ccccc3)c(C)o2)cc1OC (configuration not stated)	6.4% (inactive)
CCOc1c(Br)cc(/C=C2\C(=O)N(CCC#N)N=C2C)cc1OC	57.8% (active)
CC(C)Oc1ccc(S(=O)(=O)N2CCOCC2)cc1NC(=O)C1CSC2(C)CCC(=O)N12 (configuration not stated)	-1.2% (inactive)
c1ccc2c(C[n+]3csc4ccccc43)cccc2c1	58.5% (active)
Cc1cc(C(=O)CSc2nc(N)cc(=O)[nH]2)c(C)n1-c1cccc(F)c1	3.24% (inactive)
CCOC(=O)N1CCC(c2cc(=O)n(-c3ccccc3)[nH]2)CC1	55.1% (active)
Cc1nc2ccccc2nc(C)c1=NOCc1ccc(Cl)cc1Cl	-3.19% (inactive)
CCOC(=O)c1c(C)[nH]c(C2=NNC(=NC(C)COC)SC2)c1C (configuration not stated)	-4.38% (inactive)
CNC(=S)NNC(=O)c1oc2nc(-c3ccccc3)cc(-c3ccco3)c2c1N	19.9% (active)
Cc1ccc(C(=O)CSc2nc3ccccc3c(=O)n2N)o1	28.9% (active)
CN(C)c1ccc(N/C=C/C(=O)C(F)(F)F)cc1	38.9% (active)
CC(C)C(=O)NC(=S)Nc1ccccc1F	5.01% (inactive)
C=CCOc1c(Br)cc(/C=N\n2nnnc2N)cc1OC	-3.76% (inactive)

SMILES	inhibition
CC(=O)N(CN1C(=O)C2C3C=CC(C3)C2C1=O)c1cccc(Cl)c1 (configuration not stated)	-2.02% (inactive)
Cc1cc(C(=O)CSc2nc(N)cc(=O)[nH]2)c(C)n1CCc1ccc(Cl)cc1	23.8% (active)
CC(C)CNC(=O)C(=O)Nc1ccc(N(C)C)cc1	-0.08% (inactive)
CCCCCNC(=O)Cc1ccc(OC)cc1	1.91% (inactive)
CCCC1=Nc2cc(C(=O)NCc3ccco3)ccc2Sc2ccccc21	-2.78% (inactive)
O=C(NCCCO)c1cc2c([nH]c3ccccc32)c(-c2ccc(F)cc2)n1	35.7% (active)
Cc1nn(C)c(C)c1NS(=O)(=O)c1ccc(OC(F)(F)F)cc1	-4.79% (inactive)
CCCc1cc(=O)[nH]c(SCC(=O)c2cc(C)n(CCC)c2C)n1	1.34% (inactive)
COc1ccc(CCn2ccc(O)c(Cc3ccc(Cl)cc3Cl)c2=O)cc1OC	2.71% (inactive)
Cc1nc2ccccc2nc1N/N=C/c1ccc(O)cc1O	-3.07% (inactive)
CC1=NN(C(C)C)C(=O)C1	-8.28% (inactive)
Cc1ccn2cc(-c3nonc3C)cc2c1	15.3% (active)
O=C(Cc1c(F)cccc1Cl)Nc1ncc([N+](=O)[O-])s1	-0.75% (inactive)
CCOc1ccc(S(=O)(=O)N2CCN=C2Cc2ccccc2)cc1C	0.37% (inactive)
COC(=O)CCCC1=CC2=CC(=O)C(C)(OC(=O)c3cccs3)C(=O)C2=CN1CC1CC1 (configuration not stated)	18.5% (active)
CCc1ccc2c(c1)C1(NN=C(c3ccccc3)S1)C(=O)N2 (configuration not stated)	-9.11% (inactive)
COC(=O)c1ccc(NC(=O)CSc2nncc3ccc(OC)c(OC)c23)cc1	26.1% (active)
CC(=O)Nc1ccc(N2C(=O)CCC2=O)cc1C	1.44% (inactive)
O=C(CN1CCCCCC1)Nc1ccc(Cl)cc1F	-5.26% (inactive)
Oc1ccc2ccccc2c1N=Nc1nccs1	2.91% (inactive)
COc1ccccc1CNC(=O)C1CCN(c2nc3ccccc3o2)CC1	23% (active)
COc1cc(C(=O)NCc2ccc3c(c2)cc(C)n3C)cc(OC)c1OC	26.2% (active)
COc1cnn(-c2ccc([N+](=O)[O-])cc2)c(=O)c1Cl	3.88% (inactive)

SMILES	inhibition
CC(=O)Nc1ccc(SCC(=O)Nc2ccccc2Oc2ccccc2)cc1	2.48% (inactive)
Cc1nc(C)c(C(=O)Nc2ccc(C)c(F)c2)o1	-0.93% (inactive)
CCOc1ccc(N=C2NC(=O)S/C2=C\c2ccc(O)cc2)cc1	-1.95% (inactive)
COc1ccccc1C1C(C#N)=C(N)Oc2c1c(-c1ccccc1)nn2-c1ccccc1 (configuration not stated)	33.4% (active)
COc1ccc(S(=O)(=O)N2CCOCC2)cc1NC(=O)COc1ccccc1	6.68% (inactive)
COc1ccc(N2CC(C(=O)NCCN3C(=O)S/C(=C\c4cccnc4)C3=O)CC2=O)c(OC)c1 (configuration not stated)	101% (active)
CC(=O)n1c(C=Nc2ccccc2)c(O)c2ccccc21	-8.69% (inactive)
CCc1ccc(OC(C)C(=O)Nc2ccc(S(=O)(=O)Nc3cc(C)on3)cc2)cc1 (configuration not stated)	-0.06% (inactive)
O=C(Nc1ccc2oc(-c3ccccc3F)nc2c1)c1ccco1	-5.36% (inactive)
O=c1oc2ccc(C#CC3(O)CCCCC3)cc2cc1-n1cc(-c2ccsc2)nn1	2.6% (inactive)
CCOc1ccc(C2NC(=S)NC3=C2CCc2ccccc23)cc1 (configuration not stated)	-0.5% (inactive)
COC(=O)c1noc(C)c1-c1ccnn1C(=O)c1ccc(Cl)cc1	-7.73% (inactive)
C=CCNC(=O)c1ccccc1NC(=O)c1ccc(Cl)c(S(=O)(=O)Nc2cccc(C)c2C)c1	2.11% (inactive)
CCCCCN(C(=O)CCC(=O)OCC(=O)NC1CCC(C)CC1)c1c(N)n(CCCC)c(=O)[nH]c1=O (configuration not stated)	-1.97% (inactive)
CCOC(=O)N1CCN(C(=O)c2ccccc2N(Cc2ccccc2)S(=O)(=O)c2ccc(OC)cc2)CC1	-4.41% (inactive)
COC(=O)CCCC1=CC2=CC(=O)C(C)(OC(=O)c3cccs3)C(=O)C2=CN1CC(C)C (configuration not stated)	-1.01% (inactive)
COC(=O)c1cc(S(=O)(=O)N2CCN(c3cc(C)ccc3C)CC2)c[nH]1	-1.18% (inactive)
CN1c2ccc(C=O)c3c(C=O)ccc(c23)N(C)C1(C)C	54.5% (active)
Cn1cccc1/C=C1\SC(=S)N(NC(=O)c2ccc(Cl)cc2)C1=O	-18.5% (inactive)
CC1(OC(=O)C2CCCC2)C(=O)C=C2C=C(c3ccc(C#N)cc3)OC=C2C1=O (configuration not stated)	4.94% (inactive)
COc1ccc(/C=C(\NC(=O)c2ccc(OCC(C)C)cc2)C(=O)OCc2ccco2)cc1	1.51% (inactive)
CCOc1ccc(N2CC(C(=O)NCCN3C(=O)S/C(=C\c4cccnc4)C3=O)CC2=O)cc1 (configuration not stated)	-4.16% (inactive)
COc1ccccc1C(=O)N/C(=C/c1ccc2c(c1)OCO2)C(=O)Nc1cccc(C(=O)O)c1	4.24% (inactive)
